This is an account of results in PubChem BioAssay AID1209 (Sanford-Burnham Center for Chemical Genomics, 2008).

Hit rate of the full screen: of about 190,000 compounds, about 810 (0.43%) were called active. The sample as a whole holds a higher share of actives than the screen did. A number with no mark means an inactive call. Cut-off read from the data, not from the text of the source: active = inhibition above about 50%; inactive = the rest.

Sequence of Mannose-6-phosphate isomerase (Homo sapiens) (P34949 whole entry, looked up): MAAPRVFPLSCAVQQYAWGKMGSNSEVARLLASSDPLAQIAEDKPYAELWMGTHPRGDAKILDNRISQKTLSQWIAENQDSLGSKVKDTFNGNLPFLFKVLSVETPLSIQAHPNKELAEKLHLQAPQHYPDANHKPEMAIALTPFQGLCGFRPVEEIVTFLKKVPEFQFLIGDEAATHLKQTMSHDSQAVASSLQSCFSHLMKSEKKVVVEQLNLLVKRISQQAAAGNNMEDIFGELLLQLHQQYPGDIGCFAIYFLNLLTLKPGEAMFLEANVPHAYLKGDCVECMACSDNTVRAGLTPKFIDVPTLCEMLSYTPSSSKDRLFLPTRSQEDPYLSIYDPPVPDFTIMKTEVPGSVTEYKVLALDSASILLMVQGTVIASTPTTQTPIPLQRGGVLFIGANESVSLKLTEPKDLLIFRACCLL

This experiment addresses Mannose-6-phosphate isomerase (Homo sapiens) (UniProt P34949). Kind of experiment: MPI enzyme activity inhibition – biochemical, fluorescence intensity, coupled assay, primary screen (AID 1209).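 Note: plate controls were DMSO vehicle for no effect and wells lacking substrate for full effect.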 As to conditions: purified PMI enzyme, at 20 µM, active compounds read high.
As for `COc1ccccc1NC(=S)N1CCC(C(=O)c2ccc(F)cc2)CC1`, the inhibition is 1.3%. Turning to `Cc1cc(NC(=O)CCc2ccc(S(=O)(=O)N3CCOCC3)cc2)n(-c2ccccc2)n1`, the inhibition was -7%. For `Cc1ccc2nsnc2c1N`, the inhibition was 8.5%. Regarding `COc1ccccc1NS(=O)(=O)c1cc(NC(=O)CCC2CCCC2)ccc1N1CCOCC1`, the inhibition was 2.1%. Take `Oc1c(CN2CCOCC2)ccc2ccccc12`: the inhibition was 50.8% (active). In the case of `CN(C)CCCNS(=O)(=O)c1ccc(Cl)s1`, the inhibition is 0%. In the case of `CC(=O)c1c(OC(=O)c2ccco2)c2ccccc2n1C`, the inhibition is 4%. With `COc1ccc(S(=O)(=O)N2CCN(Cc3ccc(Cl)cc3)CC2)cc1` the figure was 14.7%; with `COc1cc(C(=O)Nc2ccc(C(C)=O)cc2)c(Br)c(OC)c1OC`, 2.4%. For the compound `COC(=O)c1cccc(NS(=O)(=O)c2ccc(NC(C)=O)cc2)c1C`, the inhibition was -4.2%. The result for `COC(=O)c1sc2nc3c(cc2c1N)CCCC3` reads 14.2%. `COC(=O)c1c(NC(=O)c2cccnc2)sc(C)c1C`: the inhibition is -4.9%.

On to `c1ccc(C2COC(c3cccs3)=N2)cc1` (centres undefined), for which the inhibition is 9.4%.

Turning to `O=C1CCC([N+](=O)[O-])C(c2cccc(Br)c2)N1` (centres undefined), the inhibition is -1%. Take `COc1ccc2c(c1)-c1nc(NC(=O)c3ccco3)sc1CC2`: the inhibition was 23.9%. Regarding `Cc1ccc(-n2nc3cc(C)c(N)cc3n2)cc1`, the inhibition was 75.3% (active). On to `Cc1occc(=O)c1O`, for which the inhibition is -5.2%. For the compound `Cc1ccc(C)c(NC(=S)Nc2cccnc2)c1`, the inhibition was -7%. For the compound `Clc1nssc1=Nc1ccc(Br)cc1`, the inhibition was 81.6% (active). With `CCN(CC)S(=O)(=O)c1ccc(OC)c(NC(=O)Cc2cccs2)c1` the figure was -11.3%. For `S=C(Nc1ccccc1)N1CCN(C(=S)c2ccccc2)CC1`, the inhibition is 13.6%.

Turning to `Fc1ccc(-c2cc(C(F)(F)F)n3ncnc3n2)cc1`, the inhibition was -18.4%. The result for `O=C(/C=C/c1c(Cl)cccc1Cl)NCCc1ccccc1` reads -10%.

On to `CCN(CC)c1ccc2ccc(=O)oc2c1`, for which the inhibition is 2.1%. With `O=C(CS(=O)(=O)c1ccc(Cl)cc1)NCCS(=O)(=O)c1ccc(Cl)cc1`, the inhibition is 59.5% (active). Turning to `Cc1csc(NC(=O)CSc2nc3ccccc3c(=O)[nH]2)n1`, the inhibition was 0.4%. As to `c1ccc2c(c1)[nH]c1c(N3CCOCC3)ncnc12`, the inhibition is 7.2%.

Turning to `O=C(Cn1nnc(-c2ccccc2)n1)OC1CCOC1=O` (centres undefined), the inhibition was -0.6%. Regarding `CC(C)c1ccc(C2=C(O)c3ccccc3C(=O)C2=O)cc1`, the inhibition is -3.9%. The result for `Cc1cc(=O)n2[nH]c(-c3ccc(F)cc3)nc2n1` reads 7.6%; that for `Cc1c(C(=O)N/N=C/c2ccc(-c3ccccc3[N+](=O)[O-])o2)sc(N)c1C#N`, 55.1% (active); that for `COc1ccc(S(=O)(=O)N2CC(O)CC2C(=O)OCC(=O)Nc2ccc(Cl)cn2)cc1` (centres undefined), 13.3%. Turning to `Cc1cc(NC(=O)C23CC4CC(C2)CC(n2cnc([N+](=O)[O-])n2)(C4)C3)no1`, the inhibition is 2.7%.

Take `CSc1ccc(/C=C/c2ccc3cccc(O)c3n2)cc1`: the inhibition was -33.5%. In the case of `COc1cc(C(=S)N2CCCC2)cc(OC)c1O`, the inhibition was 17.5%.

For `Cc1ccc(-c2nc3ccccc3c(=O)n2NC(=S)N(C)C)cc1`, the inhibition is 16.6%.

As to `COc1ccc(CC(=O)O)cc1O`, the inhibition is 2.3%. For `CO[C@H]1C=CO[C@@]2(C)Oc3c(C)c(O)c4c(O)c(c5c(nc6cc(C)ccn65)c4c3C2=O)NC(=O)C(C)=CC=C[C@H](C)[C@H](O)[C@@H](C)[C@@H](O)[C@@H](C)[C@H](OC(C)=O)[C@@H]1C`, the inhibition was 13.9%. Consider `Cc1ccc(C(=O)N/N=C\c2ccccc2[N+](=O)[O-])cn1`, for which the inhibition is -13.1%. Turning to `O=C(CCN1CCN(c2ccccc2F)CC1)c1ccc(Br)cc1`, the inhibition is 59.8% (active). Take `COc1ccccc1N1CCN(Cc2cc(Br)c(O)c3ncccc23)CC1`: the inhibition is 25.4%. Regarding `COc1ccc(/C=N/NC(=O)c2nn(-c3ccc(C)c(C)c3)c(=O)c3ccccc23)cc1`, the inhibition is 13.2%. In the case of `CCN1CCc2c(C#N)c(N3CCCCC3)nc(NCc3ccccc3)c2C1`, the inhibition was 30.4%. As for `CN(C(=O)c1ccccn1)C1(C(=O)NC2CCCCC2)CCCCC1`, the inhibition was -7.7%.

Take `Cc1sc2ccc3sccc3c2[n+]1C`: the inhibition was -21.2%. Take `CC[n+]1c(/C=C/C=C/N(C(C)=O)c2ccccc2)sc2cc(OC)ccc21`: the inhibition is -17.8%. `CCc1ccc(S(=O)(=O)/N=C2/C=C(Sc3ncn[nH]3)C(=O)c3ccccc32)cc1`: the inhibition is 98.8% (active).

For the compound `Oc1ccc(/C=N/N=C(c2ccccc2)c2ccccc2)c(O)c1O`, the inhibition was 67.9% (active). For the compound `CC(=O)OCCCNc1cc(Sc2ccc(Cl)cc2)c2nonc2c1[N+](=O)[O-]`, the inhibition is 30.1%. Regarding `Nc1ccc(S(=O)(=O)NC2(C(F)(F)F)NC(=O)N(c3ccccc3Cl)C2=O)cc1` (centres undefined), the inhibition is 3.9%. As to `O=[N+]([O-])c1ccc(Sc2n[nH]c(-c3ccco3)n2)nc1`, the inhibition is 8.5%. Regarding `CCOC(=O)c1c(-c2ccc(C)s2)csc1N`, the inhibition is 62.1% (active).

Take `O=S1(=O)N=C(Nc2nncs2)c2ccccc21`: the inhibition is 23.3%. `O=c1c2ccccc2c2ccccc2c(=O)n1-c1ccccc1`: the inhibition was 3.9%. Regarding `Oc1ccc(-c2csc(Nc3ncccn3)n2)cc1O`, the inhibition was 58% (active). `Cc1ccc(N2CCN(CC(=O)Nc3c(C(=O)C4CC4)oc4ccccc34)CC2)cc1`: the inhibition was -11.1%. With `COc1ccc(Cl)cc1Nc1ncnc2sc(C)c(S(=O)(=O)N3CCC(C)CC3)c12`, the inhibition is 5.4%. Consider `S=C1NC2(CCCC2)Nc2ccccc21`, for which the inhibition was -71.4%.

On to `Cn1c(N=Nc2ccc(N3CCOCC3)cc2)[n+](C)c2ccccc21`, for which the inhibition was 15.1%.

Consider `Cc1cc(Cl)ccc1N=Cc1c(O)n(C)c(=O)n(C)c1=O`, for which the inhibition was 9.5%. As to `CC[n+]1ccc(C)c2cc(P(=O)(c3ccccc3)c3ccccc3)ccc21`, the inhibition is -16%. With `O=C(O[C@@H]1OC2COC(=O)c3cc(O)c(O)c(O)c3-c3c(cc(O)c(O)c3O)C(=O)O[C@@H]([C@H]1O)[C@@H]2O)c1cc(O)c(O)c(O)c1` the figure was 49.1%; with `CC1(C)c2ssc(=S)c2-c2ccccc2N1C(=O)CSC1=NCCS1`, 14.3%; with `Cc1nn(-c2nc3ccccc3n2Cc2ccccc2)c2c1C(=O)CC(C)(C)C2`, 24.7%.
